PubChem BioAssay (NCI)
Compounds without any hit were thinned out: in the full panel of roughly 83,000, 20% have a hit.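 Growth was measured after 48 h exposure to one concentration of compound in 96-well plates. Values under 10 count as active.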 Unmarked numbers belong to inactive results. The source made the active and inactive calls.

These compounds were tested on HCT-15 colon (assay: NCI-60 one-dose screen, 48 h (100 = growth as untreated, 0 = no growth, -100 = all killed)). Settings: 10 µM.

| SMILES | growth |
| --- | --- |
| O=C(/C=C/c1ccco1)c1nc2ccccc2n1Cc1ccc(Br)cc1 | 9.97% (active) |
| O=C(/C=C/c1ccco1)c1nc2ccccc2n1Cc1ccc(F)cc1 | 32.3% |
| COc1cc2cc(C(=O)N3C[C@@H](CCl)c4c3cc(OC(=O)N3CCN(C)[C@@H]5CSSC[C@@H]53)c3ccccc43)[nH]c2c(OC)c1OC | 1.23% (active) |
| C#CC[Se]C(=O)c1ccc2n[se]nc2c1 | 25.8% |
| O=C(/C=C/c1ccc(Cl)cc1Cl)c1nc2ccccc2n1Cc1ccc(F)cc1 | 11.8% |
| O=C(/C=C/c1ccc(Cl)cc1)c1nc2ccccc2n1Cc1ccc(Br)cc1 | 21.4% |
| CCOP(=O)(OCC)C(NC(C)=O)C(=O)SCCN (centres undefined) | 102% |
| COc1cc2cc(C(=O)N3C[C@@H](CCl)c4c3cc(OC(=O)N3CCN(C)[C@@H]5CSSC[C@H]53)c3ccccc43)[nH]c2c(OC)c1OC | -18.7% (active) |
| COc1ccc2cc([C@H](C)C(=O)[Se]CCC#N)ccc2c1 | -31.7% (active) |
| CC12OOC(C)(OO1)C2CCC(=O)OCCNc1ccnc2cc(Cl)ccc12 (centres undefined) | -73.2% (active) |
| CC(C)N=C([Se])NC(=O)c1cccs1 | 34.9% |
| Cc1ccc2[nH]c(=S)n(-c3ccc(F)cc3)c(=O)c2c1 | 98.9% |
| CCOC(=O)C1=C(Nc2ccccc2)C(=O)OC12C(=O)Nc1ccccc12 (centres undefined) | 105% |
| CC12CCC3(CCC(=O)NCCCNc4ccnc5cc(Cl)ccc45)[C@@](C)(OO[C@]3(C)O1)O2 | 6.51% (active) |
| CC[C@]12C=CCN3CC[C@@]4(c5ccc(OC)cc5N(C)[C@H]4[C@@](O)(C(=O)OC)[C@@H]1OC(=O)CCCC[P+](C1CCCCC1)(C1CCCCC1)C1CCCCC1)[C@@H]32 | 75.2% |
| CC(=O)Oc1ccccc1C(=O)[Se]C(=NC(C)C)NC(C)C | -45.6% (active) |
| COCCOCCOCCOc1ccc(-n2cc(CCCN(CCNc3ccnc4cc(Cl)ccc34)C(=O)CCC(=O)O[C@@H]3O[C@@H]4OC5(C)CC[C@H]6[C@H](C)CC[C@@H]([C@H]3C)[C@@]46OO5)nn2)cc1 | 14.2% |
| C[C@H]1[C@@H](CC(=O)N[C@@H](Cc2coc3ccccc23)B(O)O)O[C@@H]2OC3(C)CC[C@H]4[C@H](C)CC[C@@H]1[C@@]24OO3 | -62.3% (active) |
| COP(=O)(CC(F)(F)C(F)(F)F)OC | -15.2% (active) |
| CC12OOC(C)(OO1)C2CCC(=O)NCCNc1ccnc2cc(Cl)ccc12 (centres undefined) | 95.2% |

| SMILES | growth |
| --- | --- |
| CC[C@]12C=CCN3CC[C@@]4(c5ccc(OC)cc5N(C)[C@H]4[C@@](O)(C(=O)OC)[C@@H]1OC(=O)CCC[P+](c1ccc(C)cc1)(c1ccc(C)cc1)c1ccc(C)cc1)[C@@H]32 | -91% (active) |
| CC(C)N=C([Se])NC(=O)c1ccccc1 | 1.65% (active) |
| CC[C@]12C=CCN3CC[C@@]4(c5ccc(OC)cc5N(C)[C@H]4[C@@](O)(C(=O)OC)[C@@H]1OC(=O)CCC[P+](C1CCCCC1)(C1CCCCC1)C1CCCCC1)[C@@H]32 | 76.6% |
| CC1=C(COCCOC(=O)c2ccc(S(=O)(=O)F)cc2)C2=C(C)C3(CC3)[C@@](C)(O)C(=O)C2=C1 | -29.6% (active) |
| CC[C@]12C=CCN3CC[C@@]4(c5ccc(OC)cc5N(C)[C@H]4[C@@](O)(C(=O)OC)[C@@H]1OC(=O)CCCC[P+](c1ccc(OC)cc1)(c1ccc(OC)cc1)c1ccc(OC)cc1)[C@@H]32 | -5.69% (active) |
| CC1=C(CCC=NNC(N)=O)C2=C(C)C3(CC3)[C@@](C)(O)C(=O)C2=C1 | -49.2% (active) |
| CC[C@@]12CC(C(=O)OC)=C3Nc4cc5c(cc4[C@@]34CCN(C[C@H]3O[C@H]31)[C@@H]24)[C@@H]1[C@H](O5)[C@@H](O)[C@@]2(CC)CC(C(=O)OC)=C3Nc4cc(OC)ccc4[C@@]34CCN1[C@@H]24 | -38.1% (active) |
| CCOP(=O)(CC(F)(F)C(F)(F)F)OCC | -33.2% (active) |
| CC1=C2C(=C[C@@](C)(COP(=O)(Oc3ccccc3)Oc3ccccc3)[C@@H]2O)C(=O)[C@@](C)(O)C12CC2 | -32.5% (active) |
| CC(=O)Oc1ccccc1C(=O)NC([Se])=NC1CCCCC1 | 3.57% (active) |
| C[C@H]1[C@H](OC(=O)CCC(=O)N(CCCc2cn(-c3ccc(CN4CCOCC4)cc3)nn2)CCNc2ccnc3cc(Cl)ccc23)O[C@@H]2OC3(C)CC[C@H]4[C@H](C)CC[C@@H]1[C@@]24OO3 | 8.55% (active) |
| O=C(/C=C/c1ccc(Cl)cc1)c1nc2ccccc2n1Cc1ccc(F)cc1 | -1.45% (active) |
| CC1=C(CCC=O)C2=C(C)C3(CC3)[C@@](C)(O)C(=O)C2=C1 | -71.1% (active) |
| O=C(NC([Se])=NC1CCCCC1)c1ccc2c(c1)OCO2 | 47.3% |
| C[C@H]1[C@H](OC(=O)CCC(=O)N(CCCc2cn(-c3ccc(C#N)cc3)nn2)CCNc2ccnc3cc(Cl)ccc23)O[C@@H]2OC3(C)CC[C@H]4[C@H](C)CC[C@@H]1[C@@]24OO3 | 12.1% |
| C[C@H]1[C@@H](Oc2ccc(-c3cn(-c4ccnc5cc(Cl)ccc45)nn3)cc2)O[C@@H]2OC3(C)CC[C@H]4[C@H](C)CC[C@@H]1[C@@]24OO3 | 12.8% |
| COc1ccc(/C=C/C(=O)c2nc3ccccc3n2Cc2ccc(Br)cc2)cc1 | 38.8% |
| COC(=O)CCn1c(-c2ccc(-n3cc(-c4ccc(O[C@H]5O[C@@H]6OC7(C)CC[C@H]8[C@H](C)CC[C@@H]([C@H]5C)[C@@]68OO7)cc4)nn3)cc2)nc2ccccc21 | 10.4% |
| C[C@H]1[C@H](OC(=O)CCC(=O)N(CCCc2cn(-c3ccc([N+](=O)[O-])cc3)nn2)CCNc2ccnc3cc(Cl)ccc23)O[C@@H]2OC3(C)CC[C@H]4[C@H](C)CC[C@@H]1[C@@]24OO3 | 15.8% |
